Source: PubChem BioAssay AID1259422 (The Scripps Research Institute Molecular Screening Center, 2018)
Hit rate of the full screen: of about 640,000 compounds, about 9,300 (1.5%) were called active. The sample holds actives, similar compounds and a random draw of the others, so the mix is not that of the screen. Rule as the data show it: active = inhibition above about 32%; inactive = the rest.

Assay: TEAD-YAP interaction inhibition, primary screen, TEAD-YAP interaction inhibitor project, luminescence, HEK-TIYL cells (AID 1259422);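 also: 0% = median of test compound wells and 100% = reference inhibitor wells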
Conditions: TEAD-Gal4/YAP UAS-luciferase luminescence, at 9.12 µM, active compounds read high
With O=C(CN1C(=O)[C@H]2CCCN2C(=O)c2ccccc21)NCc1ccccc1F the inhibition was 2.44% (inactive). In the case of c1ccc2c(NCCNc3ncnc4sccc34)cccc2c1, the inhibition was 52.2% (active). In the case of CCCCNc1ncnc2c1[nH]c1ccc(F)cc12, the inhibition was 42.6% (active). With COc1ccc(NC(=O)C(C)Oc2cc(C)cc(C)c2)cc1 (centres undefined) the inhibition was 15.9% (inactive). With CCCCC(=O)NC(c1ccco1)c1ccc2cccnc2c1O (centres undefined) the inhibition was 26.7% (inactive). With CC(=O)Nc1ccc(C(=O)N2CCN(c3cccc(Cl)c3)CC2)cc1 the inhibition was -15.7% (inactive). With O=C(Nc1ccc2ccccc2c1)c1ccc2c(c1)C(=O)N(N1C(=O)c3ccccc3C1=O)C2=O the inhibition was 2.19% (inactive). For O=C(Cc1ccc(Cl)c(Cl)c1)N1CCC(O)(c2ccccn2)CC1, the inhibition was 0.43% (inactive). In the case of CCOC(=O)c1cnc2c(Cl)c(Cl)ccc2c1NCCOC(=O)c1cccnc1, the inhibition was 0.48% (inactive). For CCCN1CCc2nc(NC(=O)COc3ccc(Cl)cc3Cl)sc2C1, the inhibition was 45% (active). In the case of N#CC1=C(SCC(=O)OCc2ccccc2)NC(=O)CC1c1ccc(F)cc1 (centres undefined), the inhibition was 6.22% (inactive). With CC(=O)c1ccc(OCC(=O)Nc2c(F)c(F)cc(F)c2F)cc1 the inhibition was -0.14% (inactive). With COc1ccccc1NC(=O)C1=C(C)Nc2nc3ccccc3n2C1c1cccs1 (centres undefined) the inhibition was 46.5% (active). For CCOc1ccc(S(=O)(=O)NCCOc2ccc(F)cc2)c(OCC)c1, the inhibition was 10.6% (inactive). In the case of O=C(Nc1ccc(-c2cn3ccccc3n2)cc1)c1ccc(Br)cc1, the inhibition was -5.14% (inactive). With CCN(CC)CCCN(Cc1ccco1)C(=S)Nc1cc(C)c(Cl)cc1OC the inhibition was 3.59% (inactive). For COc1ccc(C(=O)Nc2c3c(nn2-c2ccc(F)cc2)CS(=O)C3)c(OC)c1 (centres undefined), the inhibition was 0.99% (inactive). In the case of Cc1cc(C)c(S(=O)(=O)N2CCOCC2)c(C)c1[N+](=O)[O-], the inhibition was -0.25% (inactive). In the case of O=C(Nc1ccc2c(c1)OCCO2)C(=O)Nc1ccc2nc3n(c(=O)c2c1)CCCCC3, the inhibition was -4.8% (inactive). For COc1ccc(CNC(=O)CCc2c(C)nc3cc(-c4ccccc4)nn3c2C)cc1, the inhibition was 2.84% (inactive). In the case of CCOC(=O)c1c(NC(=O)c2ccccc2)sc(C(=O)Nc2ccccc2OC)c1C, the inhibition was 0.4% (inactive). In the case of CCOc1ccc(NC(=O)c2ccc(C#N)cc2F)cc1, the inhibition was -9.3% (inactive). In the case of COc1ccccc1NC(=O)COC(=O)C(C)N1C(=O)C(=O)c2ccccc21 (centres undefined), the inhibition was 13.1% (inactive). With CC(NC(=O)C(C)(C)C)c1ccc(Br)cc1 (centres undefined) the inhibition was 8.71% (inactive). For O=C(Nc1ccc(-c2nc3cc(Cl)ccc3o2)cc1)c1ccc(-c2ccc(Cl)cc2)o1, the inhibition was -100% (inactive). In the case of Cn1c(SCC(=O)c2ccc([N+](=O)[O-])cc2)nnc1C(F)(F)F, the inhibition was 4.67% (inactive). In the case of C=CCSc1nnc2c3ccccc3n(CCc3ccccc3)c2n1, the inhibition was 41.4% (active). For O=C1C(Nc2ccc(F)c(F)c2)=C(N2CCCCC2)C(=O)c2ccccc21, the inhibition was -7.95% (inactive). With Cc1cc(C)nc(N2CCN(S(=O)(=O)c3ccc(C)c(Cl)c3)CC2)n1 the inhibition was 1.94% (inactive). In the case of N#CC1=C(N)Oc2ccc3ccccc3c2C1c1ccc(F)cc1 (centres undefined), the inhibition was -0.56% (inactive). With Cc1nc2c(C(=O)NCc3ccc(F)cc3)cnn2c(C)c1Cc1cccc(Cl)c1 the inhibition was 0.57% (inactive). With CN(C)CCNc1ccnc2c(-c3ccc(F)c(Cl)c3)cnn12 the inhibition was -31.8% (inactive). For N#Cc1ccc(-c2csc(NC(=O)c3cc([N+](=O)[O-])ccc3Cl)n2)cc1, the inhibition was 14% (inactive). In the case of CN1C(=O)C(O)=C(c2ccccc2)S1(=O)=O, the inhibition was 5.68% (inactive). With CCCNc1cc(CC)nc2c3c(C)cc(C)nc3nn12 the inhibition was -5.94% (inactive). For COc1ccccc1NC(=O)N1CCC2(CC1)OCc1cc(SC)cc(C)c1O2, the inhibition was 1.69% (inactive). With Cc1c(Cl)cccc1NC(=O)c1sc2nc3c(cc2c1N)C(=O)CCC3 the inhibition was 41.4% (active). In the case of CCOC(=O)c1cnn(-c2nc3ccccc3s2)c1CNC(C)c1ccco1 (centres undefined), the inhibition was -20.8% (inactive). For C=CCn1c(SCC(=O)N2CCOCC2)nc2scc(-c3ccccc3Cl)c2c1=O, the inhibition was 49.9% (active). For S=C(Nc1nc2ccccc2[nH]1)Nc1nc2ccccc2[nH]1, the inhibition was -3.78% (inactive). In the case of C=CCN1C(=O)S/C(=C/c2ccccc2F)C1=O, the inhibition was -54.7% (inactive). In the case of CCc1ccccc1N(CC(=O)Nc1cc(Cl)ccc1C)S(C)(=O)=O, the inhibition was 1.56% (inactive). For COc1ccc(-c2nc3ncnc(NCCc4ccc(O)cc4)c3[nH]2)cn1, the inhibition was 58.2% (active). With COc1ccc(C2CC(=O)C3=C(C2)Nc2ccccc2NC3c2cc3c(cc2[N+](=O)[O-])OCO3)cc1 (centres undefined) the inhibition was -38.4% (inactive). For N#Cc1ccccc1OCCCCn1cnc2ccccc21, the inhibition was 35% (active). With Cc1ccc2c(c1)-c1c(cnn1CC(=O)NCCCN1CCCCCC1)CO2 the inhibition was 4.66% (inactive). With CCOC(=O)c1c(-c2ccc(Br)cc2)csc1NC(=O)COC the inhibition was -10.8% (inactive). In the case of Oc1ccc(-c2cnc3c(NCc4ccco4)nccn23)cc1, the inhibition was -72.4% (inactive). With CCC(C)c1ccccc1NC(=O)CN(C)CC(=O)Nc1ccccc1SC (centres undefined) the inhibition was 36.5% (active). With COc1cc(C2C(C#N)=C(N)Oc3n[nH]c(-c4cc(OC)c(OC)c(OC)c4)c32)ccc1OC(=O)N1CCOCC1 (centres undefined) the inhibition was 12.5% (inactive). With CCN(CC)c1ccc2cc(-c3nnc(Nc4cc(Cl)ccc4OC)s3)c(=O)oc2c1 the inhibition was 5.73% (inactive). In the case of CC(=O)Oc1cccc(N2C(=O)c3ccc(-c4nc5ccccc5o4)cc3C2=O)c1, the inhibition was -6.42% (inactive). In the case of Cc1cc(C)nc(NC(N)=NCCC(C)C)n1, the inhibition was 6.21% (inactive). With Nc1c(C(=O)NCc2ccccc2)nnn1Cc1cccc(Cl)c1 the inhibition was 37% (active). In the case of COCCNC(=O)c1ccc2c(c1)N=C(C)c1cc(Br)ccc1S2, the inhibition was 52.5% (active). For O=C(O)/C(=C\c1ccccc1)NC(=O)c1ccc(Br)cc1, the inhibition was -2.04% (inactive). In the case of COc1cc(Nc2nc(NCc3nc4ccccc4[nH]3)c3ncn(C(C)C)c3n2)cc(OC)c1OC, the inhibition was 47.9% (active). In the case of CCOC(=O)c1ccc(NC(=O)N2CCN(c3nc(-c4ccccc4)cs3)CC2)cc1, the inhibition was -7.79% (inactive). With Cc1nc2sc(-c3ccccc3)cc2c(=O)o1 the inhibition was 41% (active). In the case of CCN1C(=O)S/C(=C/c2cc(C)n(-c3cccnc3)c2C)C1=O, the inhibition was 50.4% (active). With CC(=O)Nc1ccc(Nc2nc(Nc3cnccn3)nc3c2ncn3-c2ccccc2)cc1 the inhibition was 49.2% (active). In the case of CCCn1c(NCCO)nc2c1c(=O)n(C)c(=O)n2C, the inhibition was 15.2% (inactive). In the case of CC(=O)c1c(C)[nH]c(C(=O)N2CCN(c3ccc(Cl)cc3)CC2)c1C, the inhibition was 12.3% (inactive). With c1ccc(-n2cnc3c(NCc4nc5ccccc5[nH]4)nc(Nc4nccc5ccccc45)nc32)cc1 the inhibition was 7.74% (inactive). For O=C(c1ccc2nc(N3CCCCC3)sc2c1)N1CCN(c2ccccc2)CC1, the inhibition was -69.3% (inactive). For O=C(Nc1ccc(N2CCOCC2)c(Cl)c1)c1ccc(-c2ccccc2[N+](=O)[O-])o1, the inhibition was 11.7% (inactive). In the case of N#Cc1ccc(C(=O)OCC(=O)Nc2ccc3c(c2)C(=O)c2ccccc2C3=O)cc1, the inhibition was -21.3% (inactive). With Cc1cc(-n2c(C)cc(C(=O)COC(=O)c3cc(=O)[nH]c4ccccc34)c2C)no1 the inhibition was -18.6% (inactive). For Oc1ccc(CCNc2nc(Nc3ccncn3)nc3c2ncn3Cc2ccc(C(F)(F)F)cc2)cc1, the inhibition was -4.85% (inactive). With CCCCCCCc1ccc(C(=O)Oc2ccc(Br)cc2)cc1 the inhibition was 8.27% (inactive). With CCCCOC(=O)c1cccc(NC(=O)COc2ccc(C)c(C)c2)c1 the inhibition was -33.7% (inactive). With C=C(C)C1C=C(C)/C(=N/NC(=O)c2ccc(N3CCCC3=O)cc2)CC1 (centres undefined) the inhibition was 0.92% (inactive). In the case of COc1ccc(OCC(=O)c2ccc(F)cc2)c(C#N)c1, the inhibition was -65.6% (inactive). For CCOC(=O)c1sc(NC(=O)c2cccc(Cl)c2)c(C(=O)OCC)c1C, the inhibition was -1.99% (inactive). For C=CCOC(=O)N1CCC(C(=O)NC(c2ccc(F)cc2)c2ccccn2)CC1 (centres undefined), the inhibition was 6.83% (inactive). With CCC(CO)Nc1ccc2ncc(-c3ccc(N4CCOCC4)cc3)n2n1 (centres undefined) the inhibition was -1.73% (inactive). In the case of COc1ccc(Nc2cc(=O)oc3ccccc23)cc1, the inhibition was 36.2% (active). With CCOC(=O)/C(N=Nc1cc(C(=O)O)cc(C(=O)O)c1)=C(\C)O the inhibition was 8.94% (inactive). With N#Cc1c(NC(=O)c2cc3ccccc3c(=O)o2)sc2c1CCCCC2 the inhibition was 4.91% (inactive). With CCOc1cc(/C=C2\SC(=S)NC2=O)cc(Br)c1OC the inhibition was -5.88% (inactive). With CCNC(=O)CCc1nc(-c2cccc(C)c2)no1 the inhibition was -13.2% (inactive). With CCCN1C(=O)c2ccccc2NC1c1ccc(O)c(OC)c1 (centres undefined) the inhibition was 45.1% (active). For CC(=O)Nc1ccc(N2C(=O)c3ccc4c5c(ccc(c35)C2=O)C(=O)N(c2ccc(NC(C)=O)cc2)C4=O)cc1, the inhibition was 5.3% (inactive). With CCCOc1ccc(N2C(=O)CC(NCCc3ccc(Cl)cc3)C2=O)cc1 (centres undefined) the inhibition was -11% (inactive). For COC(=O)CSc1nnc2c3ccccc3n(CCc3ccccc3)c2n1, the inhibition was -5.74% (inactive). For CCN1C(=O)/C(=C\c2cc(C)n(-c3ccccc3)c2C)C(C(=O)OC)=C1C, the inhibition was 36.6% (active). With CC(=O)N1CCN(c2nc(Nc3ccccc3C(=O)c3ccccc3)nc(OC(C(F)(F)F)C(F)(F)F)n2)CC1 the inhibition was 10.2% (inactive). For Cc1cccc(NC(=O)CC2SC(N)=NC2=O)c1C (centres undefined), the inhibition was 3.13% (inactive). In the case of COc1ccc(S(=O)(=O)NCCCNS(=O)(=O)c2ccc(OC)cc2)cc1, the inhibition was 5.92% (inactive). With O=C(COC(=O)c1cc(-c2ccccc2)nc2ccccc12)c1ccccc1 the inhibition was -10% (inactive). In the case of O=C(NCCN1CCCCC1CO)c1ccc(OC2CCN(C(=O)C3CC3)CC2)cc1 (centres undefined), the inhibition was 1.44% (inactive). With COc1ccc(-c2noc(CN(Cc3ccccc3)CC3CC3)n2)c(OC)c1OC the inhibition was -11.8% (inactive). With O=C(c1ccc(Nc2nccc(-c3ccc4c(=O)[nH]c(C5CC5)nc4c3)n2)cc1)N1CCCC1 the inhibition was -6.26% (inactive). For CC(=O)N(C1=C(N2CCN(C)CC2)C(=O)c2ccccc2C1=O)c1cc(C)cc(C)c1, the inhibition was 53.9% (active).
